Where “and” joins values, the source holds several entries; their conditions need not be identical. Identical values can stand only once. The panel holds about 83,000 compounds, 20% with a hit somewhere; the sample as a whole holds those more often.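 The endpoint reported here, percent growth, reads 100 for growth as untreated, 0 for no net growth and -100 for all cells dead.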 Calls of active or inactive are those of the source. The calls were made as follows: active = growth percent below 10; inactive = the rest.
Key:
Experiment in all cases: NCI-60 one-dose screen, 48 h (100 = growth as untreated, 0 = no growth, -100 = all killed)
Conditions in all cases: 10 µM unless noted
HCT-15 colon = test system: HCT-15 colon
HT29 colon = test system: HT29 colon
SNB-75 CNS = test system: SNB-75 CNS
SNB-19 CNS = test system: SNB-19 CNS
U251 CNS = test system: U251 CNS
PC-3 prostate = test system: PC-3 prostate
SK-MEL-5 melanoma = test system: SK-MEL-5 melanoma
UACC-62 melanoma = test system: UACC-62 melanoma
LOX IMVI melanoma = test system: LOX IMVI melanoma
SK-MEL-28 melanoma = test system: SK-MEL-28 melanoma

Row | Structure (SMILES) | growth (HCT-15 colon) | growth (HT29 colon) | growth (SNB-75 CNS) | growth (SNB-19 CNS) | growth (U251 CNS) | growth (PC-3 prostate) | growth (SK-MEL-5 melanoma) | growth (UACC-62 melanoma) | growth (LOX IMVI melanoma) | growth (SK-MEL-28 melanoma)
1 | N=C1/C(=C2\NC3C=CC=CC3S2)C(c2ccc(Cl)cc2)C2C(=O)N(c3ccccc3)C(=S)N12 (stereo not given) | 110% (inactive) | 107% (inactive) | 106% (inactive) | 96.6% (inactive) | 101% (inactive) | 94.3% (inactive) | 99.4% (inactive) | 94.1% (inactive) | 98.2% (inactive) | 103% (inactive)
2 | CCN1C(=O)/C(=c2\sc3n(c2=O)C2C(NN=3)N(CC)C(=O)N2CC)c2ccccc21 (stereo not given) | 19.3% (inactive) | 13% (inactive) | 5.72% (active) | 42% (inactive) | 32.3% (inactive) | 26.3% (inactive) | 12.7% (inactive) | 32.9% (inactive) | 33% (inactive) | 54.2% (inactive)
3 | CN(C)CCCn1c2nc(=O)[nH]c(=O)c-2nc2cc(Cl)c(Cl)cc21 | 87% (inactive) | 20.9% (inactive) | 99.9% (inactive) | 100% (inactive) | 55.2% (inactive) | 60.2% (inactive) | 78.3% (inactive) | 97.9% (inactive) | 41.2% (inactive) | 106% (inactive)
4 | COc1cc(/C=C2/C=C(c3ccc(C(C)(C)C)cc3)N(CCc3ccc(S(N)(=O)=O)cc3)C2=O)cc(OC)c1OC | 30.3% (inactive) | 8.93% (active) | 65.9% (inactive) | 69% (inactive) | 41.7% (inactive) | 8.07% (active) | 32.1% (inactive) | 59% (inactive) | 42.2% (inactive) | 61.9% (inactive)
5 | O=C(c1ccc(Nc2nccc(NCCCNc3ccnc4cc(Cl)ccc34)n2)cc1)N1CCCCC1 | 92.2% (inactive) | 19.7% (inactive) | 90.5% (inactive) | 35% (inactive) | 23% (inactive) | 36.5% (inactive) | 43.7% (inactive) | 21.4% (inactive) | -14.3% (active) | 71.8% (inactive)
6 | CC(=O)c1c(C)nc2ccccc2c1/C=C/c1cccc(C)c1 | 31.3% (inactive) | 18.5% (inactive) | 60% (inactive) | 74.1% (inactive) | 49.8% (inactive) | 65.8% (inactive) | 54.3% (inactive) | 47.8% (inactive) | 42% (inactive) | 75% (inactive)
7 | COCCn1cc(-c2csc(-c3cn(C)c4ccc(F)cc34)n2)c2cccnc21 | 27.9% (inactive) | 35.5% (inactive) | 76.4% (inactive) | 82.6% (inactive) | 65.5% (inactive) | 46.5% (inactive) | 72.7% (inactive) | 79.9% (inactive) | 25.8% (inactive) | 79.8% (inactive)
8 | CCN1CCN(CC(=O)Nc2nc3ccc(NCc4ccc(C)cc4)cc3s2)CC1 | 1.79% (active) | 14.5% (inactive) | 91.6% (inactive) | 81.6% (inactive) | 60.2% (inactive) | 56% (inactive) | 40.7% (inactive) | -57.1% (active) | -42.4% (active) | 53.4% (inactive)
9 | NS(=O)(=O)OCC1OC(n2cnc3cncnc32)C(O)C1O (stereo not given) | 22% [0.1 µM] (inactive) and 8.65% [0.1 µM] (active) | 13.7% [0.1 µM] (inactive) and 14.3% [0.1 µM] (inactive) | 32.3% [0.1 µM] (inactive) and 40.4% [0.1 µM] (inactive) | -4.22% [0.1 µM] (active) and 0.183% [0.1 µM] (active) | -11.8% [0.1 µM] (active) | 21% [0.1 µM] (inactive) and 17.8% [0.1 µM] (inactive) | 49.4% [0.1 µM] (inactive) | 44.2% [0.1 µM] (inactive) and 42.4% [0.1 µM] (inactive) | 5.02% [0.1 µM] (active) and 5.99% [0.1 µM] (active) | 38.5% [0.1 µM] (inactive) and 37.4% [0.1 µM] (inactive)
10 | C=C[C@]1(C)C=C2CC[C@@H]3C(C)(C)C(=O)CC[C@@]3(C)[C@@H]2CC1 | 106% (inactive) | 102% (inactive) | 90.5% (inactive) | 108% (inactive) | 98.5% (inactive) | 98.8% (inactive) | 109% (inactive) | 97.9% (inactive) | 99.5% (inactive) | 113% (inactive)
11 | CN1CCN(CCNC(=O)c2cccc(CN3c4cccc5c4C(=Cc4cccnc43)N(C)C5=O)c2)CC1 | 10.7% (inactive) | 17.7% (inactive) | -11.2% (active) | 42.9% (inactive) | 48.2% (inactive) | 39.6% (inactive) | 12.9% (inactive) | 17.3% (inactive) | 8.25% (active) | 67.8% (inactive)
12 | CON1CCC[C@]2(C)[C@H]3CC[C@@H]4[C@H]5[C@@H](O)C(C)(C)CC[C@]5(CO)CC[C@@]4(C)[C@]3(C)CC[C@H]2C1(C)C | 106% (inactive) | 91.2% (inactive) | 98.7% (inactive) | 100% (inactive) | 90% (inactive) | 59.6% (inactive) | 102% (inactive) | 96% (inactive) | 87.7% (inactive) | 107% (inactive)

— PubChem BioAssay (NCI)
